Screens (PubChem BioAssay)
Only some compounds are listed: those with a hit (about 2.8% of all), similar ones and a draw of the others.
IP6K1 inh: inhibitors of human IP6K1; IP6K1 kinase, ADP-Glo luminescence, 2 h; stronger effect = lower value; activity change, % (series mostly up to about 58 µM); hit rate 0.81% among 140,000; AID 1645851; Q92551; in the data active means activity change below about -25%
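ADP-Glo luminescence measures ADP made by human IP6K1 during a 2 h RT reaction with ATP/IP6 (mix at 1.3 mM/130 uM); top library doses 57.5 and 19.1 uM final.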
KDM5B inh: KDM5B demethylase inhibition | Q9UGL1 | KDM5B demethylase, FDH-coupled NADH fluorescence (FDH is formaldehyde dehydrogenase) | Potency, µM (series often up to 57.7 µM), usual class: inhibitors | hit rate 2.6% among 220,000 | AID 1347165; further: nearly all actives have a fitted effect of over 70% in size
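Inhibition is measured as reduced NADH fluorescence generation from FDH coupling to formaldehyde release. Truncated KDM5BΔAP at 200 nM final acts on H3K4me3 peptide (12.5 µM in substrate mix) in pH 7.5 HEPES buffer with Tween-20, 30 min, room temperature.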
HEK293 viab: cell viability loss counter-screen. HEK-293-SNCA-luc viability, GF-AFC fluorescence, 24 h. Potency, µM (top dose mostly 57.1 µM), hits mostly cytotoxic. hit rate 0.12% among 150,000. AID 1671193; further: nearly all actives have a fitted effect of over 30% in size
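HEK-293-SNCA-luc cells (1500/well) plated 24 h, then exposed 24 h to a dilution series; GF-AFC added 30 min at 37C, fluorescence 405/540 nm; normalised to medium-only and DMSO wells, Hill fit.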
SNCA expr inhib: reduces expression of the alpha-synuclein gene | HEK-293 SNCA-luciferase knock-in, luminescence, 24 h | Potency, µM (titrated, usually from 57.2 µM), most hits filed as inhibitors | hit rate 0.17% among 140,000; further: nearly all actives have a fitted effect of over 45% in size
Large screens that a line does not name were inactive; ! = not active in a repeat. Unless noted, the call rests on the fitted dose curve; in most records, active means well fitted curve in the direction sought with a large enough effect; inconclusive means small, poorly fitted or top-dose-only effect, or another doubt; inactive means no such curve, though single readings can be large; an effect the other way counts as inactive or inconclusive.

CN1CC(=O)N(C2CCCNC2)Cc2c1ncnc2N1CCc2ccccc2C1 (stereo not drawn)	KDM5B inh 50µM
C[C@H](C(=O)N1CCCC1)C1CC[C@@]2(C)Cc3sc(-c4ccccc4)nc3[C@@H](C)[C@@H]2[C@H]1O (stereo partly drawn)	KDM5B inh 32µM, SNCA expr inhib 4.5µM
Cn1nc(C(=O)Nc2cccc(Cl)c2)c2c1-c1ccsc1CC2	none (no result: IP6K1 inh, HEK293 viab, SNCA expr inhib)
O=C(Cc1ccccc1)Nc1sc2c(c1C(=O)Nc1ccc(Cl)cc1)CCCC2	IP6K1 inh -30, KDM5B inh inconclusive
CC[C@@H]1C(=O)N(C)c2cnc(Nc3ccc(C(=O)NC4CCC(N5CCN(CC6CC6)CC5)CC4)cc3OC)nc2N1C(C)C (stereo partly drawn)	HEK293 viab 30µM! (no result: KDM5B inh)
COc1ncccc1-c1ccc2ncn(Cc3ccccn3)c(=O)c2n1	KDM5B inh 35µM
COc1ccccc1-c1ccc(CN2CCC(NC(=O)c3ccc(C(F)(F)F)cc3)C2)cc1 (stereo not drawn)	none (no result: KDM5B inh, HEK293 viab, SNCA expr inhib)
O=[S+]1([O-])NC2(CCN(CC3CCCC3)CC2)COc2ccccc21	KDM5B inh 79µM
CCN(CC)C(=O)c1cc2c(s1)CCC(C(=O)N1CCN(c3ccccc3)CC1)C2 (stereo not drawn)	none
O=C(NCC1(COc2cnccn2)C[C@@H](O)[C@@H](O)C1)c1nc2ccccc2[nH]1 (stereo partly drawn)	KDM5B inh 28µM
COc1ccc2[nH]c(=O)c(CCC(=O)N(C)CCc3ccccc3)cc2c1	KDM5B inh 28.2µM, SNCA expr inhib inconclusive
O=C(CCc1ccccc1)N(Cc1cccnc1)c1nc2ccc(F)cc2s1	none
CCOC(=O)CNC(=O)CSc1cn(CC(=O)N2CCCCC2)c2ccccc12	none (no result: IP6K1 inh, HEK293 viab, SNCA expr inhib)
O=S(=O)(NCC1Cn2cccc2CN1Cc1cccnc1)c1ccc(F)cc1 (stereo not drawn)	KDM5B inh 28µM
Cn1cnnc1SCC(=O)Nc1ccc(F)cc1	none (no result: IP6K1 inh, HEK293 viab, SNCA expr inhib)
COc1ccc(C(=O)N[C@@H]2CN(c3ncccn3)C[C@H]2CN(C)C)c(OC)c1	KDM5B inh 25µM
CC(C)CNC(=O)c1ccc2c(c1)NC(C)(COCC1CC1)CO2 (stereo not drawn)	KDM5B inh 40µM
Cn1c(C(=O)NCCc2cnc[nH]2)nc2nc(-c3ccccc3)c(Cl)cc21	KDM5B inh 35µM
CCn1ncc(CN2CCCC23CCN(c2ccc(C(F)(F)F)cn2)CC3)c1C	KDM5B inh 28µM
CN(C)c1cccc(C(=O)NCC2CCN(c3cc(-c4ccc(F)cc4)[nH]n3)CC2)c1	KDM5B inh 20µM
COc1ccc(C2C(c3ccc(C)cc3)=C(O)C(=O)N2CCc2ccccc2)cc1 (stereo not drawn)	none (no result: IP6K1 inh, HEK293 viab, SNCA expr inhib)
COc1cccc(CN2CCCOCCNC(=O)CC2)c1OC	none
CCS(=O)(=O)c1ncc(Cl)c(C(=O)N(Cc2ccccc2)Cc2ccco2)n1	KDM5B inh inconclusive, HEK293 viab 8.91µM, SNCA expr inhib inconclusive
O=C(C1CCCC1)N1CCN(c2nccc(Nc3ccccc3F)n2)CC1	none (no result: KDM5B inh)
COc1cccc(-c2nccc3c(=O)cc(N4CCOCC4)oc23)c1	KDM5B inh 35µM
CSc1ccc(-c2ccc3c(c2)C(=O)N2CC[C@H](NC(=O)C4CCCC4)[C@H]2C(=O)N3)cc1	KDM5B inh 25µM
CSc1ccc(-c2cccc(C(=O)NCC(=O)N3CCN(c4ncccn4)CC3)c2)cc1	none (no result: KDM5B inh)
CCOc1ccccc1C(=O)NCc1nnc2ccc(-c3ccc(C)cc3)nn12	KDM5B inh inconclusive
Cc1ccccc1-c1cnc2[nH]cc(CC(=O)NCCN(C)C)c2c1	KDM5B inh 35µM, SNCA expr inhib inconclusive
COc1ccc2c(c1)c1c(c(=O)n(Cc3ccccc3)c(=O)n1Cc1ccccc1Cl)n2C	SNCA expr inhib 3.2µM
O=S(=O)(NCCc1csc2nc(-c3cccc(F)c3)nn12)c1ccc2c(c1)CCCC2	none (no result: IP6K1 inh, HEK293 viab, SNCA expr inhib)
COc1ccc(CC(=O)N[C@@H]2CN(c3ccccn3)C[C@H]2CN(C)C)cc1	KDM5B inh 28.2µM
Cc1ccccc1C(=O)N1CCc2c(nc3cc[nH]n3c2=O)C1	KDM5B inh 28µM
O=C(CCc1ccnc(N2CCCC2)c1)N1CCN(c2cccc(Cl)c2)CC1	KDM5B inh 22.4µM, SNCA expr inhib inconclusive
Cc1nn2c(c1-c1ccccc1C(C)C)N(CCC(C)C)CCC2	KDM5B inh 18µM, HEK293 viab inconclusive, SNCA expr inhib inconclusive
O=C(N[C@H](c1cccs1)C1CC(O)C1)c1ccc(N2CCOCC2)cc1 (stereo partly drawn)	none
CCC(C=C[C@@H]1OC(=O)C=C[C@H]1C)=C[C@H](C)CC=CC(C)=C[C@@H](C)C(=O)[C@@H](C)[C@H](O)[C@@H](C)CC(C)=CC(=O)O	HEK293 viab inconclusive, SNCA expr inhib 0.16µM (no result: IP6K1 inh, KDM5B inh)
O=C(NC1CCN(c2ccc(=O)n(CC3CC3)n2)CC1)c1cnccn1	KDM5B inh inconclusive, SNCA expr inhib inconclusive
Cc1noc(C)c1CO[C@@H]1COCC[C@H]1NC(=O)c1cccc(=O)[nH]1	KDM5B inh 18µM
CCCC(=O)Nc1ccc(CNCc2ccc(F)cc2F)cc1	none (no result: IP6K1 inh, HEK293 viab, SNCA expr inhib)
COc1ccccc1-c1nc(C(=O)N2CCCC2)n2ccncc12	KDM5B inh inconclusive
CN(C)CCCOc1ccc(-c2cnc(N)cn2)cn1	KDM5B inh 31.6µM
CCC(O)c1cc2n(n1)CCN(C(=O)c1ccc(-c3ccccc3)n1C)C2 (stereo not drawn)	none
Cc1noc(-c2ccc3c(c2)OCO3)c1C(=O)NCCSCc1ccccc1	KDM5B inh 32µM
OC1CCCN(c2ccc(-c3nc(-c4cccc(C(F)(F)F)c4)no3)cn2)C1 (stereo not drawn)	KDM5B inh 35.5µM
Cc1ccccc1CNC(=O)c1cnc2ccccc2n1	none (no result: IP6K1 inh, HEK293 viab, SNCA expr inhib)
COc1ccc(-c2nccn3cc(C(=O)Nc4ccc(OC)c(OC)c4)nc23)cc1	none
COc1ccc(-c2nnc3ccc(N4CCC(c5ccccc5)CC4)nn23)nc1	KDM5B inh 35µM
O=C(CCC(=O)c1ccc(Cl)cc1)OCCOc1ccc(Br)cc1	none (no result: IP6K1 inh, HEK293 viab, SNCA expr inhib)
CCCCOc1ccc(-c2nc(C3CC(=O)N(C4CCCCC4)C3)no2)cc1 (stereo not drawn)	KDM5B inh inconclusive, SNCA expr inhib inconclusive
COC(=O)CC(NC(=O)c1cccc(F)c1)c1ccc(OC)c(OC)c1 (stereo not drawn)	none (no result: IP6K1 inh, HEK293 viab, SNCA expr inhib)
N#C/C(=C\c1cccc(OC(=O)c2ccc(Cl)cc2Cl)c1)C(=O)Nc1cccc(C(F)(F)F)c1	none (no result: IP6K1 inh, HEK293 viab, SNCA expr inhib)
COc1cc(C2c3c(oc4cc(C)c(C)cc4c3=O)C(=O)N2CCCN2CCOCC2)ccc1O (stereo not drawn)	KDM5B inh inconclusive
O=C(NCc1ccccn1)C1CC2CCC1C2 (stereo not drawn)	none (no result: IP6K1 inh, HEK293 viab, SNCA expr inhib)
Cc1ccc(-n2c(C)nnc2SCC(=O)Nc2c(C#N)c(C)c(C)n2Cc2ccccc2)cc1	none (no result: IP6K1 inh, HEK293 viab, SNCA expr inhib)
Cc1ccnc(NC(=O)C2c3ccccc3C(=O)N(CC(C)C)C23CCCC3)c1 (stereo not drawn)	KDM5B inh 22µM
CCC(C)(C)C1CCc2c(sc(NC=O)c2C#N)C1 (stereo not drawn)	none (no result: IP6K1 inh, HEK293 viab, SNCA expr inhib)
COCCN1CCC2(C1)CN(C)c1ccc(C(=O)Nc3ccc(F)cc3)cc12 (stereo not drawn)	KDM5B inh inconclusive
CCC(C(=O)NCc1nnc2ccc(-c3ccc(OC)cc3)nn12)c1ccccc1 (stereo not drawn)	KDM5B inh 25µM
